Measurements taken from PubChem BioAssay (EPA / NIEHS).
Activity calls are given as the source filed them. How the source made its calls: active means hit-call score of the fitted dose curve at least 0.9, where 1 is the maximum; inactive means score below 0.9.

Legend:
[1] = APR_HepG2_NuclearSize_72hr: Apredica 72-hour HepG2 Assay for Nuclear Size (AID 2282925); conditions: high-content imaging, actives raise or lower the signal
Method in brief: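 HepG2 cells dosed 72 h at 0.39–200 uM (10 concentrations, duplicate) in 0.5% v/v DMSO final. Fixed, Hoechst 33342-stained nuclei imaged; nuclear diameter measured by automated image analysis. Bidirectional fit versus DMSO.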

[2] = ATG_CRE_CIS: Attagene CIS-FACTORIAL HepG2 Assay for human cAMP Responsive Element (CRE) binding protein 3 (AID 2282926); conditions: HepG2 CRE cis-reporter, Attagene multiplexed mRNA; actives raise or lower the signal
Method in brief: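 HepG2 cells transiently transfected with a multiplexed reporter library (CRE-driven unit among them) were dosed for 24 h. Reporter mRNA was quantified by RT-PCR, fluorescent labelling, HpaI digestion and capillary electrophoresis, with bidirectional fitting against DMSO baseline.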

[3] = target: CCAAT/enhancer-binding protein beta (Homo sapiens) (UniProt P17676); assay: ATG_C_EBP_CIS: Attagene CIS-FACTORIAL HepG2 Assay for human CCAAT/Enhancer Binding Protein (C/EBP) beta (AID 2282927); conditions: HepG2 Attagene cis-factorial transcription factor reporter; actives raise or lower the signal
Method in brief: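 Transiently transfected HepG2 (MRTU library, endogenous TF-driven promoters); 24 h dosing; total RNA → oligo(dT) RT → PCR → 6-FAM primer extension → HpaI digest → CE; fit bidirectionally vs DMSO.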

[4] = ATG_CMV_CIS: Attagene CIS-FACTORIAL HepG2 Assay for human CMV (Internal Marker) (AID 2282928); conditions: HepG2 CMV promoter reporter, transcription factor profiling; actives raise or lower the signal;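 further: endpoint acts as a background internal control marker rather than a target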
Method in brief: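 After transient transfection of HepG2 with reporter transcription units driven by cis-regulatory promoters, cells receive test chemical for 24 h. Labeled reporter amplicons, digested with HpaI, are sized and quantified by capillary electrophoresis against DMSO.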

[5] = ATG_DR4_LXR_CIS: Attagene CIS-FACTORIAL HepG2 Assay for human Liver X Receptor (LXR), DR4 submotif (AID 2282929); conditions: HepG2 Attagene DR4 cis-reporter, mRNA transcription; actives raise or lower the signal
Method in brief: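 Fluorescence intensity of labelled reporter cDNA fragments, separated by capillary electrophoresis, gives the signal. HepG2 cells bearing cis-regulated reporter constructs were treated 24 h; activity fitted bidirectionally relative to DMSO negative control.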

[6] = target: Aryl hydrocarbon receptor (Homo sapiens) (UniProt P35869); assay: ATG_Ahr_CIS: Attagene CIS-FACTORIAL HepG2 Assay for human Aryl Hydrocarbon Receptor (Ahr) (AID 2282930); conditions: HepG2 AhR cis-factorial reporter transcription; actives raise or lower the signal
Method in brief: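 Read-out: reporter mRNA quantified by RT-PCR with fluorescent primer extension and capillary electrophoresis. Human HepG2 liver cells carried transfected cis-promoter reporter units and were exposed to chemical for 24 h; gain or loss fitted relative to DMSO.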

[7] = ATG_AP_1_CIS: Attagene CIS-FACTORIAL HepG2 Assay for human Activator Protein 1 (AP-1) (AID 2282931); conditions: HepG2 Attagene cis-factorial AP-1 reporter mRNA; actives raise or lower the signal
Method in brief: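 Multiplexed HepG2 reporter assay, 24 h dosing. mRNA induction detected by RT-PCR plus capillary electrophoresis. Activity fitted in both directions against DMSO.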

[8] = ATG_AP_2_CIS: Attagene CIS-FACTORIAL HepG2 Assay for human Activator Protein 2 (AP-2) (AID 2282932); conditions: HepG2 AP-2 cis-reporter, Attagene transcription factor profiling; actives raise or lower the signal
Method in brief: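 Multiplexed mRNA reporter assay in HepG2: cis-regulated units report endogenous factor activity after 24 h treatment. Fluorescence from capillary electrophoresis of RT-PCR products gives the signal, with DMSO as baseline.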

[9] = ATG_BRE_CIS: Attagene CIS-FACTORIAL HepG2 Assay for human Bone Morphogenetic Protein (BMP) Response Element (BRE) (AID 2282933); conditions: HepG2 BMP response element reporter, Attagene transcription factor profiling; actives raise or lower the signal
Method in brief: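 Read-out: reporter mRNA induction quantified by RT-PCR and capillary electrophoresis after 24 h chemical exposure of transfected HepG2 cells. Endogenous factor activity on the BMP response element; gain or loss fitted against DMSO baseline.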

[10] = target: Transcription factor E2F1 (Homo sapiens) (UniProt Q01094); assay: ATG_E2F_CIS: Attagene CIS-FACTORIAL HepG2 Assay for human E2F Transcription Factor 1 (AID 2282935); conditions: HepG2 Attagene cis-reporter, E2F reporter RNA transcripts; actives raise or lower the signal
Method in brief: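 Measures reporter transcript levels via RT-PCR with capillary electrophoresis detection in HepG2 cells harboring cis-regulated reporter units; 24 h post-dose; bidirectional curve fitting with DMSO as baseline.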

[11] = ATG_E_Box_CIS: Attagene CIS-FACTORIAL HepG2 Assay for human Enhancer Box (E-box) (AID 2282936); conditions: HepG2 E-box cis-reporter transcription, actives raise or lower the signal
Method in brief: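 First, HepG2 cells receive multiple cis-regulated reporter constructs by transient transfection. Next, chemicals are applied for 24 h. Finally, reporter mRNA is quantified via RT-PCR and capillary electrophoresis, with DMSO as baseline.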

[12] = ATG_M_61_CIS: Attagene CIS-FACTORIAL HepG2 Assay for M61 Transcription Factor (Internal Marker) (AID 2282937); conditions: HepG2 Attagene CIS-FACTORIAL M61 internal marker reporter; actives raise or lower the signal
Method in brief: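 Endogenous transcription factor activity in HepG2 is read through transiently transfected cis-element reporter units. After 24 h dosing, RNA undergoes reverse transcription, PCR and primer extension with 6-FAM before capillary electrophoresis; DMSO-referenced bidirectional fit.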

[13] = ATG_EGR_CIS: Attagene CIS-FACTORIAL HepG2 Assay for human Early Growth Response 1 (EGR1) (AID 2282938); conditions: HepG2 Attagene CIS-FACTORIAL EGR reporter mRNA; actives raise or lower the signal
Method in brief: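 Activity is taken as induction or loss of reporter mRNA versus DMSO, fitted bidirectionally. Transcripts from cis-regulated reporter units in transiently transfected HepG2 were measured after 24 h by RT-PCR with capillary electrophoresis.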

[14] = ATG_ERE_CIS: Attagene CIS-FACTORIAL HepG2 Assay for Estrogen Response Element (ERE) (AID 2282940); conditions: HepG2 ERE cis-reporter, Attagene RNA transcript; actives raise or lower the signal
Method in brief: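 Readout: reporter mRNA induction by RT-PCR, FAM-labelled primer extension, HpaI digestion and capillary electrophoresis, 24 h after dosing transfected HepG2 cells. Endogenous transcription factors act on cis-element-regulated reporters. Gain or loss fitted against DMSO.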

[15] = ATG_Ets_CIS: Attagene CIS-FACTORIAL HepG2 Assay for human Erythroblast Transformation Specific (ETS) (AID 2282941); conditions: HepG2 ETS cis-reporter transcription, actives raise or lower the signal
Method in brief: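 Human HepG2 hepatoma cells were transiently transfected with promoter-driven reporter constructs and treated for 24 hours. Reporter transcripts were quantified by RT-PCR with fluorescent primer extension; bidirectional curve fitting used DMSO as reference.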

[16] = target: Hepatocyte nuclear factor 3-beta (Homo sapiens) (UniProt Q9Y261); assay: ATG_FoxA2_CIS: Attagene CIS-FACTORIAL HepG2 Assay for human Forkhead box A2 (FOXA2) (AID 2282942); conditions: HepG2 cis-reporter transcription factor activity, 24 h; actives raise or lower the signal
Method in brief: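 Reporter transcript induction is measured by fluorescence after capillary electrophoresis of RT-PCR products from HepG2 cells exposed 24 h. Cis-regulated reporter units report endogenous factor activity; curves fitted both directions against DMSO.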

[17] = ATG_FoxO_CIS: Attagene CIS-FACTORIAL HepG2 Assay for human Forkhead box O (FoxO) (AID 2282943); conditions: HepG2 Attagene cis-reporter, FoxO element, mRNA; actives raise or lower the signal
Method in brief: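 Read-out: fluorescence of 6-FAM-labelled reporter cDNA fragments resolved by capillary electrophoresis. Transiently transfected HepG2 cells were dosed for 24 h; activity fitted in both directions relative to DMSO controls.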

[18] = ATG_GATA_CIS: Attagene CIS-FACTORIAL HepG2 Assay for human GATA Binding Protein (AID 2282944); conditions: HepG2 GATA cis-element reporter, Attagene multiplex mRNA; actives raise or lower the signal
Method in brief: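 Read-out: fluorescent reporter mRNA fragments resolved by capillary electrophoresis after RT-PCR. Human liver HepG2 cells carried transiently transfected cis-regulated reporter constructs; chemicals incubated 24 h; gain or loss of signal fitted relative to DMSO.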

[19] = target: Retinoic acid receptor alpha (Homo sapiens) (UniProt P10276); assay: ATG_DR5_RAR_CIS: Attagene CIS-FACTORIAL HepG2 Assay for human Retinoic Acid Receptor Alpha (RARE), DR5 submotif (AID 2282934); conditions: HepG2 Attagene cis-factorial RARE DR5 reporter, mRNA; actives raise or lower the signal
Method in brief: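 Read-out: DR5-driven reporter transcript measured by RT-PCR, 6-FAM primer extension, HpaI digest and capillary electrophoresis. Human HepG2 liver cells carry transiently transfected cis-element reporter constructs; dosing lasts 24 h. Gain or loss of signal fitted against DMSO baseline.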

[20] = ATG_M_19_CIS: Attagene CIS-FACTORIAL HepG2 Assay for M19 Transcription Factor (Internal Marker) (AID 2282939); conditions: HepG2 Attagene CIS-FACTORIAL M19 internal marker reporter; actives raise or lower the signal
Method in brief: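 Readout: fluorescent reporter-transcript fragments by capillary electrophoresis after RT-PCR. Human HepG2 liver cells carried transfected MRTU constructs reporting endogenous transcription-factor activity; exposure 24 h. Gain or loss of signal fitted relative to DMSO.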

Sequence of Transcription factor E2F1 (Homo sapiens) (Q01094 whole entry, looked up): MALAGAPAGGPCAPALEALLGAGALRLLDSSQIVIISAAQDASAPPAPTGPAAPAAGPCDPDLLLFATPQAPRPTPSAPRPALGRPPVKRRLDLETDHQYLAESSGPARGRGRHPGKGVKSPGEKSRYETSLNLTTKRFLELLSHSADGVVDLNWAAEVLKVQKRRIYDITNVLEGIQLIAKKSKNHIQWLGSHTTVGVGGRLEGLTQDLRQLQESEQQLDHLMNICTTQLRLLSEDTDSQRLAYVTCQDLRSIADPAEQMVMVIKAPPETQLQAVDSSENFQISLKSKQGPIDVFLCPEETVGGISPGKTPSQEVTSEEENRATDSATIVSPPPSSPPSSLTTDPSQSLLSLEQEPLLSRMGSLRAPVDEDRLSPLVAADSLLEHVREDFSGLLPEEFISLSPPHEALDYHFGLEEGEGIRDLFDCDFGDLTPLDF
Sequence of CCAAT/enhancer-binding protein beta (Homo sapiens) (P17676 whole entry, looked up): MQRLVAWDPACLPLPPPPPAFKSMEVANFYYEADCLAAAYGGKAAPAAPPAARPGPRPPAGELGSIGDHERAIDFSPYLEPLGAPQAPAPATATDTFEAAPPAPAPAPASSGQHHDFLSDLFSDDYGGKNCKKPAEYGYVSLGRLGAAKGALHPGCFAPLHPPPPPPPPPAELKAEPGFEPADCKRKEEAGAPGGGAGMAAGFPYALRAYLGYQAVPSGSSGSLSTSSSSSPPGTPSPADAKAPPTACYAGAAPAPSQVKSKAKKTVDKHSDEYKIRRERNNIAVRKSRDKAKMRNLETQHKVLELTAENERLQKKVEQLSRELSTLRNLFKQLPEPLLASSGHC
Sequence of Retinoic acid receptor alpha (Homo sapiens) (P10276 whole entry, looked up): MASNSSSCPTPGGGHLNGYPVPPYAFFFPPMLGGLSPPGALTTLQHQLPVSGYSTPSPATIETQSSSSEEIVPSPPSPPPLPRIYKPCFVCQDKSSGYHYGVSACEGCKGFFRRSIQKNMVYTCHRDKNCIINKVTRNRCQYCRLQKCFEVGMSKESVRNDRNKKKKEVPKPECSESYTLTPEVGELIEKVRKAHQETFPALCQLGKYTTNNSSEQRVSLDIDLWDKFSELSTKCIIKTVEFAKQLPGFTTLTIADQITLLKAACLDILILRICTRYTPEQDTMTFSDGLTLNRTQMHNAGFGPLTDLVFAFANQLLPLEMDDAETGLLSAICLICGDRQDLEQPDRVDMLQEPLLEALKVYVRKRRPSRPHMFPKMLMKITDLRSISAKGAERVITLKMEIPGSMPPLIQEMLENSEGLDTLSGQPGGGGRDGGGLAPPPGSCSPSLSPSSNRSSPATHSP
Sequence of Hepatocyte nuclear factor 3-beta (Homo sapiens) (Q9Y261 whole entry, looked up): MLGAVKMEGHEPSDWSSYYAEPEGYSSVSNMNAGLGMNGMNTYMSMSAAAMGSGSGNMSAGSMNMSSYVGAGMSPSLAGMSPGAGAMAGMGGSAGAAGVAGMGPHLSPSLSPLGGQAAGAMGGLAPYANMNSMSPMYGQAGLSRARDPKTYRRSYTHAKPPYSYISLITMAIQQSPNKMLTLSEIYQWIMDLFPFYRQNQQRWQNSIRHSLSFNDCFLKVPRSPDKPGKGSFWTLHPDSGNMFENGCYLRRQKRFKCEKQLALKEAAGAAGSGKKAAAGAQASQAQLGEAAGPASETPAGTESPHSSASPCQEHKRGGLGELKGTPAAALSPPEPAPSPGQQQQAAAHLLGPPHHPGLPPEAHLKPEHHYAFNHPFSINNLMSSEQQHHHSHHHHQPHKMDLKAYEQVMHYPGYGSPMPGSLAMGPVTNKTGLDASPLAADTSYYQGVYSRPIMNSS
Sequence of Aryl hydrocarbon receptor (Homo sapiens) (P35869 whole entry, looked up): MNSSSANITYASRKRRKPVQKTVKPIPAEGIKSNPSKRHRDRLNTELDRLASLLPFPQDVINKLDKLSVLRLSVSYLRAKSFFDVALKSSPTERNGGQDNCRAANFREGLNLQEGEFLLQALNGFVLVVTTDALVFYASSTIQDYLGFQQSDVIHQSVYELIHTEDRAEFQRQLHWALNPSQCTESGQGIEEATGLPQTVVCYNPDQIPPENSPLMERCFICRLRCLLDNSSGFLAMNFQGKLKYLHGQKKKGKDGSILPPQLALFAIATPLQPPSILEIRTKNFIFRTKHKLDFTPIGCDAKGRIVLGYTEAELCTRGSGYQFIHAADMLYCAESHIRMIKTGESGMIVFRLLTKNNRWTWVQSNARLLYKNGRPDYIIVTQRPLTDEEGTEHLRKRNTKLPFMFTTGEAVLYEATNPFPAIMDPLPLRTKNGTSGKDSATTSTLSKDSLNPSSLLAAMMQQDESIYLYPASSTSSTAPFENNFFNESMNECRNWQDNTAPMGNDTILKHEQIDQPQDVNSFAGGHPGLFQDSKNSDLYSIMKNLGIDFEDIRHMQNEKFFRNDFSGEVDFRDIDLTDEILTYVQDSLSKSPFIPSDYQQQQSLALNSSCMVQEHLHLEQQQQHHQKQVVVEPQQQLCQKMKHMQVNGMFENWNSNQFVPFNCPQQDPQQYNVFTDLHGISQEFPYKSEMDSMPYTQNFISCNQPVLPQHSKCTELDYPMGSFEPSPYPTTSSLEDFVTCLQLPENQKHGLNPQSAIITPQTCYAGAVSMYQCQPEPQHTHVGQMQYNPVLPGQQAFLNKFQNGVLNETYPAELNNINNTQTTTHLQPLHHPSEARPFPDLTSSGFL

SMILES: CCCCc1ccc2c(n1)[C@@H](c1ccc(OC)cc1C[C@H](C)C(=O)O)[C@H](C(=O)O)[C@H]2c1ccc2c(c1)OCO2
- outcome [1]: inactive
- outcome [2]: inactive
- outcome [3]: inactive
- outcome [4]: inactive
- outcome [5]: inactive
- outcome [6]: inactive
- outcome [7]: inactive
- outcome [8]: inactive
- outcome [9]: inactive
- outcome [10]: inactive
- outcome [11]: inactive
- outcome [12]: inactive
- outcome [13]: inactive
- outcome [14]: inactive
- outcome [15]: inactive
- outcome [16]: inactive
- outcome [17]: inactive
- outcome [18]: inactive

SMILES: NCC1(Cc2noc(=O)[nH]2)CCCCC1
- outcome [1]: inactive
- outcome [2]: inactive
- outcome [3]: inactive
- outcome [4]: inactive
- outcome [5]: inactive
- outcome [6]: inactive
- outcome [7]: inactive
- outcome [8]: inactive
- outcome [9]: inactive
- outcome [19]: inactive
- outcome [10]: inactive
- outcome [11]: inactive
- outcome [12]: inactive
- outcome [13]: inactive
- outcome [14]: inactive
- outcome [15]: inactive
- outcome [16]: inactive
- outcome [17]: inactive
- outcome [18]: inactive

SMILES: O=C(O)CCCCC(=O)O
- outcome [1]: inactive
- outcome [2]: inactive
- outcome [3]: inactive
- outcome [4]: inactive
- outcome [5]: inactive
- AC50 [6]: 72.5 µM (active)
- outcome [7]: inactive
- outcome [8]: inactive
- outcome [9]: inactive
- outcome [10]: inactive
- outcome [11]: inactive
- outcome [12]: inactive
- outcome [13]: inactive
- outcome [20]: inactive
- outcome [14]: inactive
- outcome [15]: inactive
- outcome [16]: inactive
- outcome [17]: inactive
- outcome [18]: inactive

SMILES: Cc1ccc(N(C)C)cc1
- outcome [1]: inactive
- outcome [2]: inactive
- outcome [3]: inactive
- outcome [4]: inactive
- outcome [5]: inactive
- outcome [6]: inactive
- outcome [7]: inactive
- outcome [8]: inactive
- outcome [9]: inactive
- outcome [19]: inactive
- outcome [10]: inactive
- outcome [11]: inactive
- outcome [12]: inactive
- outcome [13]: inactive
- outcome [14]: inactive
- outcome [15]: inactive
- outcome [16]: inactive
- outcome [17]: inactive
- outcome [18]: inactive

SMILES: COCCOC[C@H](CC1(C(=O)NC2CCC(C(=O)O)CC2)CCCC1)C(=O)Oc1ccc2c(c1)CCC2 (stereo partly drawn)
- outcome [1]: inactive
- outcome [2]: inactive
- outcome [3]: inactive
- outcome [5]: inactive
- outcome [6]: inactive
- outcome [7]: inactive
- outcome [8]: inactive
- outcome [9]: inactive
- outcome [19]: inactive
- outcome [10]: inactive
- outcome [11]: inactive
- outcome [12]: inactive
- outcome [13]: inactive
- outcome [20]: inactive
- outcome [14]: inactive
- outcome [15]: inactive
- outcome [16]: inactive
- outcome [17]: inactive
- outcome [18]: inactive

SMILES: Cc1cccc(C)c1O
- outcome [1]: inactive
- outcome [2]: inactive
- outcome [3]: inactive
- outcome [5]: inactive
- outcome [6]: inactive
- outcome [7]: inactive
- outcome [8]: inactive
- outcome [9]: inactive
- outcome [19]: inactive
- outcome [10]: inactive
- outcome [11]: inactive
- outcome [12]: inactive
- outcome [13]: inactive
- outcome [14]: inactive
- outcome [15]: inactive
- outcome [16]: inactive
- outcome [17]: inactive
- outcome [18]: inactive

SMILES: Nc1ccc(S(=O)(=O)c2ccc(N)cc2)cc1
- outcome [1]: inactive
- outcome [2]: inactive
- outcome [3]: inactive
- outcome [5]: inactive
- outcome [6]: inactive
- outcome [7]: inactive
- outcome [8]: inactive
- outcome [9]: inactive
- outcome [19]: inactive
- outcome [10]: inactive
- outcome [11]: inactive
- outcome [12]: inactive
- outcome [13]: inactive
- AC50 [14]: 100 µM (active)
- outcome [15]: inactive
- outcome [16]: inactive
- outcome [17]: inactive
- outcome [18]: inactive

SMILES: Nc1nc(N)c2nc(CNc3ccc(C(=O)N[C@@H](CCC(=O)O)C(=O)O)cc3)cnc2n1
- outcome [1]: inactive
- outcome [2]: inactive
- outcome [3]: inactive
- outcome [5]: inactive
- outcome [6]: inactive
- AC50 [7]: 0.00864 µM (active)
- outcome [8]: inactive
- outcome [9]: inactive
- outcome [19]: inactive
- outcome [10]: inactive
- outcome [11]: inactive
- outcome [12]: inactive
- outcome [13]: inactive
- outcome [14]: inactive
- outcome [15]: inactive
- outcome [16]: inactive
- outcome [17]: inactive
- outcome [18]: inactive
